Reference: PubChem BioAssay AID1014 (NMMLSC, 2008)
Activity calls are given as the source filed them. Cut-off read from the data, not from the text of the source: active = inhibition of mean fluorescence above about 33%; inactive = the rest.

Assay: blockers of bacterial quorum-sensing reporter fluorescence – flow cytometry, SAR analogs, SAR follow-up (AID 1014);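 note: Staphylococcus aureus RN6390 with RNAIII-GFP reporter stimulated by AIP; bacteria incubated with compound for 3 hours at 37 °C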
Details: at 20 µM, stronger effect = higher value; inhibition of percent positive cells: measured here: percent reporter-positive cells

Inhibition of percent positive cells, 2.5%:
N#Cc1c(NC(=O)COc2ccccc2)sc2c1CCCC2

Inhibition of percent positive cells, 63.1%:
CC1CCCN(C(C(=O)Nc2ccc3c(c2)OCCO3)c2ccccc2)C1 (stereo not drawn)

Inhibition of percent positive cells, -1.5%:
COc1ccc(N2CCN(C(CNC(=O)c3ccc(F)cc3)c3cccnc3)CC2)cc1 (stereo not drawn)

Inhibition of percent positive cells, 1.1%:
O=C(NCC(c1cccnc1)N1CCN(c2ccccc2)CC1)c1cccs1 (stereo not drawn)

Inhibition of percent positive cells, 8.8%:
O=C(O)c1cccnc1Nc1cccc(SC(F)(F)F)c1

Inhibition of percent positive cells, 0.4%:
Cc1ccc(Nc2nc3c(S(=O)(=O)c4ccccc4)nnn3c3ccccc23)cc1

Inhibition of percent positive cells, 3.5%:
O=C(NCC(c1cccnc1)N1CCN(c2ccccc2F)CC1)c1cccc(Cl)c1 (stereo not drawn)

Inhibition of percent positive cells, -0.8%:
COc1ccc(Nc2nc3c(S(=O)(=O)c4ccc(Br)cc4)nnn3c3ccccc23)cc1, Cc1ccc(NC(=O)CN2CCN(Cc3ccc4c(c3)OCO4)CC2)cc1, CC(C)c1ccc(NC(=O)C(c2ccc3c(c2)OCO3)N2CCC3(CC2)OCCO3)cc1 (stereo not drawn), Cc1cc(C)nc(Nc2ccccc2C(=O)O)n1

Inhibition of percent positive cells, 0.6%:
Cc1cc(C)nc(Nc2ccc(Br)cc2C(=O)O)n1, COc1ccc(C2C(C(=O)Nc3ccc4c(c3)OCO4)c3ccccc3C(=O)N2C2CCCCC2)cc1 (stereo not drawn)

Inhibition of percent positive cells, -0.2%:
Cc1nnc2c3ccccc3nc(Nc3ccccc3C(=O)O)n12, COc1cccc(Nc2c(F)c(F)c(F)c(F)c2C(=O)O)c1

Inhibition of percent positive cells, -0.7%:
CC(C)c1ccc(NC(=O)C(c2ccc3c(c2)OCO3)N2CCCCC2)cc1 (stereo not drawn)

Inhibition of percent positive cells, -1.6%:
CC(C)c1ccc(NC(=O)C(c2ccc3c(c2)OCO3)N2CCc3ccccc32)cc1 (stereo not drawn)

Inhibition of percent positive cells, 5.2%:
CN(C)c1ccc(Nc2c(C(=O)O)cc([N+](=O)[O-])cc2[N+](=O)[O-])cc1

Inhibition of percent positive cells, -0.6%:
CCN1CCN(C(C(=O)NC2CCCC2)c2cc3c(cc2[N+](=O)[O-])OCO3)CC1 (stereo not drawn), O=C(Nc1ccc2c(c1)OCO2)C1CCN(Cc2cnn(-c3ccccc3)c2-n2cccc2)CC1

Inhibition of percent positive cells, -1.1%:
CC(=O)c1c(C)oc2ccc(O)cc12, Cc1ccc(S(=O)(=O)c2nnn3c2nc(Nc2cc(C)cc(C)c2)c2ccccc23)cc1, CCc1ccc(Nc2nc3c(S(=O)(=O)c4ccc(C)cc4)nnn3c3ccccc23)cc1

Inhibition of percent positive cells, -0.9%:
CC1CCN(C(C(=O)Nc2ccc(C(C)C)cc2)c2ccc3c(c2)OCO3)CC1 (stereo not drawn), Cc1ccc(C(C)C)c(OCC(=O)Nc2sc3c(c2C#N)CCCCC3)c1

Inhibition of percent positive cells, -0.1%:
CC(=O)c1cc2c(cc1NC(=O)CN1CCN(C(=O)c3ccco3)CC1)OCO2, O=C(Nc1ccc2c(c1)OCO2)C1CCN(C(=O)c2cnn(-c3ccccc3)c2-n2cccc2)CC1, O=C(NCC(c1cccnc1)N1CCN(c2ccc(F)cc2)CC1)c1cccc(Cl)c1 (stereo not drawn)

Inhibition of percent positive cells, 0.9%:
Cc1ccc(Nc2nc3c(S(=O)(=O)c4ccc(C)cc4)nnn3c3ccccc23)cc1

Inhibition of percent positive cells, -0.4%:
COc1ccc(Nc2nc3c(S(=O)(=O)c4ccccc4)nnn3c3ccccc23)cc1

Inhibition of percent positive cells, 0.1%:
CN1CCN(C(=O)C(=O)Nc2ccc3c(c2)OCO3)CC1, O=C(Nc1ccc2c(c1)OCCO2)N1CCCC(CN2CCc3ccccc3C2)C1 (stereo not drawn)

Inhibition of percent positive cells, -1%:
CC1CCN(C(C(=O)NC2CCCC2)c2cc3c(cc2[N+](=O)[O-])OCO3)CC1 (stereo not drawn)

Inhibition of percent positive cells, 0.2%:
N#Cc1c(NC(=O)c2cc3ccccc3c(=O)o2)sc2c1CCCCCC2, O=C(O)c1ccccc1NC(c1ccccc1)c1ccc(Cl)cc1 (stereo not drawn), Cc1[nH]nc(Nc2ccccc2C(=O)O)c1[N+](=O)[O-]

Inhibition of percent positive cells, -2.8%:
COc1ccc(Nc2ccccc2C(=O)O)cc1

Inhibition of percent positive cells, 0%:
O=C(O)c1ccccc1Nc1ccnc(N2CCOCC2)n1, COc1ccc(C(=O)N2CCC(C(=O)Nc3ccc4c(c3)OCO4)CC2)cc1

Inhibition of mean fluorescence, inactive:
CC(=O)c1cc2c(cc1NC(=O)CN1CCN(C(=O)c3ccco3)CC1)OCO2 -5.2%, COc1ccc(Nc2nc3c(S(=O)(=O)c4ccc(Br)cc4)nnn3c3ccccc23)cc1 2.8%, CC(=O)c1c(C)oc2ccc(O)cc12 -5.9%, N#Cc1c(NC(=O)c2cc3ccccc3c(=O)o2)sc2c1CCCCCC2 -18.3%, N#Cc1c(NC(=O)COc2ccccc2)sc2c1CCCC2 -5%, Cc1nnc2c3ccccc3nc(Nc3ccccc3C(=O)O)n12 18.4%, Cc1ccc(NC(=O)CN2CCN(Cc3ccc4c(c3)OCO4)CC2)cc1 -30.1%, CC1CCN(C(C(=O)NC2CCCC2)c2cc3c(cc2[N+](=O)[O-])OCO3)CC1 (stereo not drawn) -5.4%, Cc1ccc(Nc2nc3c(S(=O)(=O)c4ccc(C)cc4)nnn3c3ccccc23)cc1 -16%, COc1ccc(N2CCN(C(CNC(=O)c3ccc(F)cc3)c3cccnc3)CC2)cc1 (stereo not drawn) -63.3%, O=C(Nc1ccc2c(c1)OCO2)C1CCN(C(=O)c2cnn(-c3ccccc3)c2-n2cccc2)CC1 -13.6%, CCN1CCN(C(C(=O)NC2CCCC2)c2cc3c(cc2[N+](=O)[O-])OCO3)CC1 (stereo not drawn) -8.6%, CN1CCN(C(=O)C(=O)Nc2ccc3c(c2)OCO3)CC1 -2.5%, O=C(Nc1ccc2c(c1)OCO2)C1CCN(Cc2cnn(-c3ccccc3)c2-n2cccc2)CC1 -33.1%, Cc1ccc(S(=O)(=O)c2nnn3c2nc(Nc2cc(C)cc(C)c2)c2ccccc23)cc1 -4%, O=C(O)c1ccccc1Nc1ccnc(N2CCOCC2)n1 5.6%, COc1cccc(Nc2c(F)c(F)c(F)c(F)c2C(=O)O)c1 -12.9%, CC(C)c1ccc(NC(=O)C(c2ccc3c(c2)OCO3)N2CCc3ccccc32)cc1 (stereo not drawn) 26.3%, CC(C)c1ccc(NC(=O)C(c2ccc3c(c2)OCO3)N2CCC3(CC2)OCCO3)cc1 (stereo not drawn) 15.2%, COc1ccc(Nc2ccccc2C(=O)O)cc1 0.6%, Cc1ccc(Nc2nc3c(S(=O)(=O)c4ccccc4)nnn3c3ccccc23)cc1 -19%, O=C(Nc1ccc2c(c1)OCCO2)N1CCCC(CN2CCc3ccccc3C2)C1 (stereo not drawn) -1.4%, Cc1cc(C)nc(Nc2ccccc2C(=O)O)n1 22.7%, CCc1ccc(Nc2nc3c(S(=O)(=O)c4ccc(C)cc4)nnn3c3ccccc23)cc1 19.1%, CN(C)c1ccc(Nc2c(C(=O)O)cc([N+](=O)[O-])cc2[N+](=O)[O-])cc1 10.4%, Cc1[nH]nc(Nc2ccccc2C(=O)O)c1[N+](=O)[O-] 0.1%, O=C(NCC(c1cccnc1)N1CCN(c2ccc(F)cc2)CC1)c1cccc(Cl)c1 (stereo not drawn) -11.7%, Cc1ccc(C(C)C)c(OCC(=O)Nc2sc3c(c2C#N)CCCCC3)c1 -18.6%, Cc1cc(C)nc(Nc2ccc(Br)cc2C(=O)O)n1 17.1%, COc1ccc(C2C(C(=O)Nc3ccc4c(c3)OCO4)c3ccccc3C(=O)N2C2CCCCC2)cc1 (stereo not drawn) 8%, COc1ccc(C(=O)N2CCC(C(=O)Nc3ccc4c(c3)OCO4)CC2)cc1 -3.1%, COc1ccc(Nc2nc3c(S(=O)(=O)c4ccccc4)nnn3c3ccccc23)cc1 -5.6%

Inhibition of mean fluorescence, active:
O=C(NCC(c1cccnc1)N1CCN(c2ccccc2F)CC1)c1cccc(Cl)c1 (stereo not drawn) 67.2%, O=C(O)c1cccnc1Nc1cccc(SC(F)(F)F)c1 64.5%, O=C(O)c1ccccc1NC(c1ccccc1)c1ccc(Cl)cc1 (stereo not drawn) 59.8%, CC1CCN(C(C(=O)Nc2ccc(C(C)C)cc2)c2ccc3c(c2)OCO3)CC1 (stereo not drawn) 35%, CC(C)c1ccc(NC(=O)C(c2ccc3c(c2)OCO3)N2CCCCC2)cc1 (stereo not drawn) 36.4%, CC1CCCN(C(C(=O)Nc2ccc3c(c2)OCCO3)c2ccccc2)C1 (stereo not drawn) 91.5%, O=C(NCC(c1cccnc1)N1CCN(c2ccccc2)CC1)c1cccs1 (stereo not drawn) 47.7%
